Assay results as given in PubChem BioAssay (NCI).
The panel holds about 79,000 compounds, 15% with a hit somewhere; the sample as a whole holds those more often. Unmarked numbers belong to inactive results. The source made the active and inactive calls. No stated cut-off is given here; in the data, active means growth inhibition above about 70%; inactive means the rest.

Legend:
[1] = NCI Yeast Anticancer Drug Screen. Data for the rad50 strain (AID 155);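 further: 0% = growth of vehicle-only cultures of the same strain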; details: S. cerevisiae rad50 strain growth inhibition, active compounds read high
Summary of the method: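 Inhibition values express reduced yeast growth in compound-treated cultures relative to vehicle-treated controls.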

[2] = NCI Yeast Anticancer Drug Screen. Data for the mec2-1 strain (AID 157); details: S. cerevisiae mec2-1 strain, active compounds read high
Summary of the method: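 Strain: mec2-1 (DNA repair/cell cycle alteration). Compound exposure, then growth measured; inhibition expressed relative to vehicle.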

[3] = NCI Yeast Anticancer Drug Screen. Data for the sgs1 mgt1 strain (AID 161);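 further: 0% = growth of cultures given vehicle only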; details: S. cerevisiae sgs1 mgt1 strain, active compounds read high
Summary of the method: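 Mutant yeast exposed to compound; growth scored against vehicle-only wells.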

[4] = NCI Yeast Anticancer Drug Screen. Data for the cln2 rad14 strain (AID 165);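 further: 0% = growth equal to vehicle treated cultures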; details: S. cerevisiae cln2 rad14 strain, active compounds read high
Summary of the method: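 Compounds are applied to the cln2 rad14 yeast strain, and growth is then compared with that of vehicle-treated cultures to give inhibition.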

[5] = NCI Yeast Anticancer Drug Screen. Data for the bub3 strain (AID 167); details: S. cerevisiae bub3 mutant strain, active compounds read high
Summary of the method: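 Steps: expose the mutant yeast strain to compound; grow alongside vehicle-treated cultures; measure growth; express inhibition against the vehicle cultures.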

[6] = NCI Yeast Anticancer Drug Screen. Data for the mlh1 rad18 strain (AID 175); details: S. cerevisiae mlh1 rad18 strain growth inhibition, active compounds read high
Summary of the method: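 Read-out is yeast growth inhibition, calculated against vehicle-only controls. The compound was applied to a strain engineered with DNA damage repair alterations.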

[7] = at 5.0 µM (retest, dose inferred, filed as 0.5)
[8] = at 50.0 µM (retest, dose inferred, filed as 5.0)

Work on `Oc1ccc(CC2CCC(O)CC2)cc1` (stereo not given) yielded a growth inhibition [1, 7] of -169%, a growth inhibition [1, 8] of -33% and a growth inhibition ([1]; at 50.0 µM) of 50.5%. For the same compound, the growth inhibition [2, 7] was -61%, the growth inhibition [2, 8] was -33% and the growth inhibition ([2]; at 50.0 µM) was 28.6%. It also gave a growth inhibition [3, 7] of -66%, a growth inhibition [3, 8] of -54% and a growth inhibition ([3]; at 50.0 µM) of 22.6%. For the same compound, the growth inhibition [4, 7] was -59%, the growth inhibition [4, 8] was -43% and the growth inhibition ([4]; at 50.0 µM) was 45%. The growth inhibition [5, 7] was -76%, the growth inhibition [5, 8] was -24% and the growth inhibition ([5]; at 50.0 µM) was 46.6%. The growth inhibition [6, 7] was -121%, the growth inhibition [6, 8] was -78% and the growth inhibition ([6]; at 50.0 µM) was 24.2%.

With `Cc1c[nH]c2c(O)cc3c(c12)[C@H](CCl)CN3C(=O)c1cc2cc(NC(=O)Nc3ccc4[nH]c(C(=O)N5C[C@@H](CCl)c6c5cc(O)c5[nH]cc(C)c65)cc4c3)ccc2[nH]1` the growth inhibition [1, 7] was 38%, the growth inhibition [1, 8] was 70% (active) and the growth inhibition ([1]; at 50.0 µM) was 17.4%. For the same compound, the growth inhibition [2, 7] was 30%, the growth inhibition [2, 8] was 63% and the growth inhibition ([2]; at 50.0 µM) was 33.6%. It also gave a growth inhibition [3, 7] of 33%, a growth inhibition [3, 8] of 64% and a growth inhibition ([3]; at 50.0 µM) of -12.9%. It also gave a growth inhibition [4, 7] of 14%, a growth inhibition [4, 8] of 34% and a growth inhibition ([4]; at 50.0 µM) of -3.3%. For the same compound, the growth inhibition [5, 7] was 34%, the growth inhibition [5, 8] was 56% and the growth inhibition ([5]; at 50.0 µM) was -0.05%. For the same compound, the growth inhibition [6, 7] was 78% (active), the growth inhibition [6, 8] was 86% (active) and the growth inhibition ([6]; at 50.0 µM) was 3.2%.

With `CC1=NC(c2ccccc2)(C2(c3ccccc3)C(c3ccccc3)=C2c2ccccc2)C(=O)O1` (stereo not given) the growth inhibition [1, 7] was 21%, the growth inhibition [1, 8] was 21% and the growth inhibition ([1]; at 50.0 µM) was 86% (active). For the same compound, the growth inhibition [2, 7] was 25%, the growth inhibition [2, 8] was 25% and the growth inhibition ([2]; at 50.0 µM) was 88.8% (active). The growth inhibition [3, 7] was 28%, the growth inhibition [3, 8] was 28% and the growth inhibition ([3]; at 50.0 µM) was 86.9% (active). The growth inhibition [4, 7] was 23%, the growth inhibition [4, 8] was 23% and the growth inhibition ([4]; at 50.0 µM) was 89% (active). For the same compound, the growth inhibition [5, 7] was 11%, the growth inhibition [5, 8] was 11% and the growth inhibition ([5]; at 50.0 µM) was 34.9%. The growth inhibition [6, 7] was 27%, the growth inhibition [6, 8] was 27% and the growth inhibition ([6]; at 50.0 µM) was 86.6% (active).

Compound `C/C(CCn1[nH]c(=O)ccc1=O)=N\NS(=O)(=O)c1ccc(C)cc1` has a growth inhibition [1, 7] of -3%, a growth inhibition [1, 8] of -3% and a growth inhibition ([1]; at 50.0 µM) of -4.05%. For the same compound, the growth inhibition [2, 7] was 4%, the growth inhibition [2, 8] was 15% and the growth inhibition ([2]; at 50.0 µM) was 4.6%. It also gave a growth inhibition [3, 7] of 0%, a growth inhibition [3, 8] of -11% and a growth inhibition ([3]; at 50.0 µM) of 12.6%. It also gave a growth inhibition [4, 7] of 11%, a growth inhibition [4, 8] of 29% and a growth inhibition ([4]; at 50.0 µM) of -6.7%. The growth inhibition [5, 7] was -1%, the growth inhibition [5, 8] was 6% and the growth inhibition ([5]; at 50.0 µM) was -5.15%. It also gave a growth inhibition [6, 7] of -8%, a growth inhibition [6, 8] of 11% and a growth inhibition ([6]; at 50.0 µM) of -10.3%.

With `COc1cc2c(c(-c3cn(C)c4ccccc34)c1OC)OCO2` the growth inhibition [1, 7] was 4%, the growth inhibition [1, 8] was 24% and the growth inhibition ([1]; at 50.0 µM) was 36.2%. The growth inhibition [2, 7] was 0%, the growth inhibition [2, 8] was 54% and the growth inhibition ([2]; at 50.0 µM) was 15.3%. For the same compound, the growth inhibition [3, 7] was 4%, the growth inhibition [3, 8] was 59% and the growth inhibition ([3]; at 50.0 µM) was 86% (active). The growth inhibition [4, 7] was -1%, the growth inhibition [4, 8] was 1% and the growth inhibition ([4]; at 50.0 µM) was -30.6%. The growth inhibition [5, 7] was 2%, the growth inhibition [5, 8] was 78% (active) and the growth inhibition ([5]; at 50.0 µM) was 84.5% (active). It also gave a growth inhibition [6, 7] of 0%, a growth inhibition [6, 8] of 35% and a growth inhibition ([6]; at 50.0 µM) of 41.9%.

In the case of `C[n+]1cc2c3ccccc3ccc2c2ccccc21`, the growth inhibition [1, 7] is reported as 37%, the growth inhibition [1, 8] is reported as 79% (active) and the growth inhibition ([1]; at 50.0 µM) is reported as 59.3%. It also gave a growth inhibition [2, 7] of 37%, a growth inhibition [2, 8] of 69% and a growth inhibition ([2]; at 50.0 µM) of 53.2%. The growth inhibition [3, 7] was 32%, the growth inhibition [3, 8] was 66% and the growth inhibition ([3]; at 50.0 µM) was 75.2% (active). For the same compound, the growth inhibition [4, 7] was 26%, the growth inhibition [4, 8] was 45% and the growth inhibition ([4]; at 50.0 µM) was 56%. For the same compound, the growth inhibition [5, 7] was 7%, the growth inhibition [5, 8] was 57% and the growth inhibition ([5]; at 50.0 µM) was 47%. The growth inhibition [6, 7] was 39%, the growth inhibition [6, 8] was 83% (active) and the growth inhibition ([6]; at 50.0 µM) was 40.3%.

With `COc1cc(C(c2cc3c(cc2OC(C)=O)OCO3)C(C)C(C)=O)cc(OC)c1OC` (stereo not given) the growth inhibition [1, 7] was 3%, the growth inhibition [1, 8] was 84% (active) and the growth inhibition ([1]; at 50.0 µM) was -8.35%. It also gave a growth inhibition [2, 7] of 4%, a growth inhibition [2, 8] of 66% and a growth inhibition ([2]; at 50.0 µM) of 13.8%. For the same compound, the growth inhibition [3, 7] was 5%, the growth inhibition [3, 8] was 95% (active) and the growth inhibition ([3]; at 50.0 µM) was 0.1%. For the same compound, the growth inhibition [4, 7] was 7%, the growth inhibition [4, 8] was 49% and the growth inhibition ([4]; at 50.0 µM) was 51.2%. For the same compound, the growth inhibition [5, 7] was 1%, the growth inhibition [5, 8] was 40% and the growth inhibition ([5]; at 50.0 µM) was -1.75%. For the same compound, the growth inhibition [6, 7] was 1%, the growth inhibition [6, 8] was 38% and the growth inhibition ([6]; at 50.0 µM) was 29.1%.

Work on `Cc1c(-c2ccccc2)ccnc1/C=N/NS(=O)(=O)c1ccccc1` yielded a growth inhibition [1, 7] of 0%, a growth inhibition [1, 8] of -4% and a growth inhibition ([1]; at 50.0 µM) of 42%. For the same compound, the growth inhibition [2, 7] was -1%, the growth inhibition [2, 8] was 15% and the growth inhibition ([2]; at 50.0 µM) was 22.9%. The growth inhibition [3, 7] was 4%, the growth inhibition [3, 8] was 38% and the growth inhibition ([3]; at 50.0 µM) was 82% (active). For the same compound, the growth inhibition [4, 7] was -3%, the growth inhibition [4, 8] was -6% and the growth inhibition ([4]; at 50.0 µM) was 35.3%. The growth inhibition [5, 7] was -8%, the growth inhibition [5, 8] was -3% and the growth inhibition ([5]; at 50.0 µM) was 39.1%. The growth inhibition [6, 7] was -3%, the growth inhibition [6, 8] was 28% and the growth inhibition ([6]; at 50.0 µM) was 52.2%.

In the case of `CC(=O)OCCC1=CCC2CC1C2(C)C` (stereo not given), the growth inhibition [1, 7] is reported as -2%, the growth inhibition [1, 8] is reported as 2% and the growth inhibition ([1]; at 50.0 µM) is reported as -22.6%. The growth inhibition [2, 7] was -40%, the growth inhibition [2, 8] was 4% and the growth inhibition ([2]; at 50.0 µM) was 7.2%. The growth inhibition [3, 7] was -3%, the growth inhibition [3, 8] was 4% and the growth inhibition ([3]; at 50.0 µM) was -12.8%. It also gave a growth inhibition [4, 7] of -6%, a growth inhibition [4, 8] of -7% and a growth inhibition ([4]; at 50.0 µM) of 23.4%. The growth inhibition [5, 7] was -10%, the growth inhibition [5, 8] was -5% and the growth inhibition ([5]; at 50.0 µM) was -16.2%. The growth inhibition [6, 7] was -3%, the growth inhibition [6, 8] was 3% and the growth inhibition ([6]; at 50.0 µM) was -10.7%.

In the case of `COc1ccc(-c2nc3c(C(=O)NCCN(C)C)cccc3c3ccccc23)cc1`, the growth inhibition [1, 7] is reported as 14%, the growth inhibition [1, 8] is reported as 42% and the growth inhibition ([1]; at 50.0 µM) is reported as 70.5% (active). For the same compound, the growth inhibition [2, 7] was 17%, the growth inhibition [2, 8] was 9% and the growth inhibition ([2]; at 50.0 µM) was 56%. For the same compound, the growth inhibition [3, 7] was -12%, the growth inhibition [3, 8] was 55% and the growth inhibition ([3]; at 50.0 µM) was 13.9%. For the same compound, the growth inhibition [4, 7] was 3%, the growth inhibition [4, 8] was 37% and the growth inhibition ([4]; at 50.0 µM) was 0.85%. The growth inhibition [5, 7] was 8%, the growth inhibition [5, 8] was 54% and the growth inhibition ([5]; at 50.0 µM) was -15.3%. The growth inhibition [6, 7] was 10%, the growth inhibition [6, 8] was 37% and the growth inhibition ([6]; at 50.0 µM) was 89.5% (active).
